Screening results (PubChem BioAssay)
SMN2 splice enh – increases expression of the SMN2 splice variant | HEK293 SMN2-luciferase splicing reporter, luminescence, 30-36 h | Potency, µM (highest dose often 46.1 µM), for inactives: top-dose activity change, positive = activation, most hits filed as activators | 210,000 compounds, 2.8% hits | AID 1458; also: % of control where 0% means no effect; nearly all actives have a fitted effect of over 55% in size
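HEK293 cells carry an SMN2 […]–luciferase reporter in which exon 7 inclusion puts luciferase in frame. Cells were plated 10-12 h before compound addition, then incubated 30-36 h at 37C. ONE-Glo luminescence was read; sodium butyrate at 4.5 mM final served as control.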
ELG1 genotox – genotoxicity induction in ELG1-luciferase HEK293T cells | HEK293T ELG1-luciferase reporter, luminescence, 16 h | Potency, µM (highest dose often 46 µM), inactives show top-dose activity change, positive = activation, hits mostly activators | 330,000 compounds, 1.3% hits; also: % of control where 0% means no effect; nearly all actives have a fitted effect of over 60% in size
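Quantitative HTS format in 1536-well plates. HEK293T ELG1-luciferase reporter cells receive test compound and are incubated 16 hr at 37 °C, 5% CO2; ONE-Glo added, 30 min room temperature, then luminescence read.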
Rab9 promoter act – Rab9 promoter activation | Huh7 Rab9 promoter-luciferase reporter, luminescence, 24 h | Potency, µM (highest dose often 9.22 µM), without a hit: at the top dose activation, negative = inhibition, most hits filed as activators | 320,000 compounds, 2.8% hits | AID 485297; also: % of control where 0% means no effect; nearly all actives have a fitted effect of over 60% in size
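Huh7 reporter line, Rab9 promoter upstream of luciferase. Compound exposure 24 h at 37 °C in reduced-serum medium with 10% FBS. Read-out: luminescence.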
FLuc modulator – counter-screen for miR-21 project: firefly luciferase inhibitors or activators; purified FLuc, Km substrates, luminescence inhibition; Potency, µM (top dose mostly 57.5 µM), for inactives: top-dose activity change, negative = inhibition, most hits filed as inhibitors; AID 588342; P08659; 360,000 compounds, 6.9% hits;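 also: plate controls were vehicle for no effect and reference inhibitor for full effect; nearly all actives have a fitted effect of over 55% in size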
Target sequence (P08659 whole entry, looked up): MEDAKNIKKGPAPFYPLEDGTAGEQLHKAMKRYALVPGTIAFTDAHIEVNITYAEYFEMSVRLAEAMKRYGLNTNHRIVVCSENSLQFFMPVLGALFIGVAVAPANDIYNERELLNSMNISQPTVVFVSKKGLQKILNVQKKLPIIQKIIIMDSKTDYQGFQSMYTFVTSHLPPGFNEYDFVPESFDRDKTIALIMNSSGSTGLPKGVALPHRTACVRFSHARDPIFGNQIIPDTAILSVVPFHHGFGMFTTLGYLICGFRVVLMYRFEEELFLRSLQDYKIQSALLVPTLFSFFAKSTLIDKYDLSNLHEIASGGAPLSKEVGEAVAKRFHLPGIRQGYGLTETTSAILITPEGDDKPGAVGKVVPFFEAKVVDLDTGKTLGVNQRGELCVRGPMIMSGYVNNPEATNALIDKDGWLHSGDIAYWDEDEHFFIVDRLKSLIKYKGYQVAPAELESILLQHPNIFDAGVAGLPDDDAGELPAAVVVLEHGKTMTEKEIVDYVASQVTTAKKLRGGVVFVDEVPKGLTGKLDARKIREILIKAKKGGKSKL
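Purified P. pyralis luciferase (10nM final) with 10uM D-luciferin and 10uM ATP (Km levels) in 50mM Tris acetate pH 7.5, 10mM Mg acetate, 0.01% Tween-20, 0.05% BSA; qHTS 6-point titration, ~60 µM downward; luminescence read.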
p53 reactivator – re-activators of mutant p53. 320,000 compounds, 0.063% hits. H1299 p53-A138V BP100-luciferase reporter, luminescence, 24 h. Potency, µM (doses to about 92.2 µM), for the others: top-dose activity change, positive = activation, most hits filed as activators; also: % of control where 0% means no effect; nearly all actives have a fitted effect of over 45% in size
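p53-null H1299 cells stably carrying temperature-sensitive p53-A138V and a BP100-luciferase reporter were pinned with compounds (4-point, 1:5 series) and held 24 hrs at 37 deg C. Luminescence was read 10 min after detection reagent.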
NPC1 promoter act – activates the NPC1 promoter. Huh7 NPC1 promoter luciferase reporter, 24 h. Potency, µM (top dose mostly 9.22 µM), without a hit: top-dose activation, actives largely listed as activators. 320,000 compounds, 2.4% hits. AID 485313; also: % of control where 0% means no effect; nearly all actives have a fitted effect of over 60% in size
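Luminescence read-out of NPC1 promoter-driven luciferase in stably transfected Huh7 cells; compounds delivered in DMSO and left 24 h at 37C, 5% CO2, qHTS titration format.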
* = called active by the depositor; ? = inconclusive; · = not tested or not shown; [ ] = dose if it differs, or a comment. In the library only some 7.4% were active in any assay of this set; here they are far more common. Calls follow the shape of the dose curve; as a rule, active = well fitted curve in the direction sought with a large enough effect; inconclusive = small, poorly fitted or top-dose-only effect, or another doubt; inactive = no such curve, though single readings can be large; an effect the other way counts as inactive or inconclusive. Potency is read from the fitted curve at half-maximal effect.

SMILES	SMN2 splice enh	ELG1 genotox	Rab9 promoter act	FLuc modulator	p53 reactivator	NPC1 promoter act
CCOC(=O)C1CCCN(C2=NC(=O)/C(=C/c3ccc(N(C)C)cc3)S2)C1 (centres undefined)	·	5.8%	5.4%	12µM*	6.0%	26.0%
Clc1ccc(-c2nc(C3CCCCC3)no2)cc1	?	11.8%	3.16µM*	4.78µM*	5.3%	3.16µM*
COc1ccc2[nH]cc(CCNc3nc(-c4ccc(C(=O)N(C)C)cc4)nc4ccccc34)c2c1	11.2µM*	·	·	·	·	·
CC(Sc1nnc2n1CCCCC2)C(=O)Nc1cccc(S(=O)(=O)N2CCOCC2)c1 (centres undefined)	·	-4.6%	-5.6%	2.9%	-1.3%	-1.5%
N#Cc1cc(-c2ccccc2)cnc1Sc1ccccc1	5.5%	0.2%	5.5%	21.3µM*	12.2%	1.3%
CC(=O)c1cccc(NC(=O)C2CCCN(C(=O)c3cnn(-c4ccccc4)c3-n3cccc3)C2)c1 (centres undefined)	-38.1%	·	·	4.1%	·	·
CCOc1ccc(-n2c(=O)c3c4c(sc3n(CC(=O)NC(C)CC)c2=O)CCCC4)cc1 (centres undefined)	0.6%	·	·	-3.0%	·	·
O=C(Nc1ccc(Cl)cc1)C1CCN(S(=O)(=O)c2ccc(Br)s2)CC1	-61.0%	·	·	-1.9%	·	·
CCOC(=O)Cc1csc(NC(=O)/C=C/c2ccccc2Cl)n1	·	-7.3%	?	1.2µM*	3.9%	?
COc1ccc(-c2nc3ccccc3c(=O)n2O)cc1	·	-0.3%	5.8%	2.4%	4.3%	-4.0%
O=C(CCN1C(=O)/C(=C/c2ccco2)SC1=S)Nc1ccc(O)cc1C(=O)O	·	0.0%	-2.0%	?	2.6%	-1.5%
COc1cc(-c2nc(-c3ccccn3)no2)cc(OC)c1OC	17.1%	?	28.4%	?	9.4%	?
Cn1cc(S(=O)(=O)N2CCCCC2)cc1C(=O)NCc1ccc(Cl)cc1	·	·	·	-6.2%	·	·
COc1ccc(NC(=O)CSc2nnc(C)n2C2CC2)cc1S(=O)(=O)N1CCOCC1	·	-0.9%	1.8%	-0.6%	?	-2.8%
c1cc(CNc2ccc3c(c2)OCCO3)ccn1	11.0%	18.4µM*	1.2%	?	25.1µM*	0.5%
O=C(O)c1ccc(N/N=C/c2ccc(C(F)(F)F)cc2)cc1	-54.6%	0.103µM*	?	0.213µM*	-12.7%	-15.6%
Cn1ccnc1SCc1ccc([N+](=O)[O-])cc1	5.4%	0.2%	0.8%	-4.3%	2.6%	1.1%
COc1ncc2nc(-c3ccc(Cl)cc3)c(=O)n(C[C@H]3CCCO3)c2n1	12.2%	·	·	·	·	·
O=C(/C=C/c1ccccc1)NNC1=NS(=O)(=O)c2ccccc21	·	1.6%	10.0%	23.9µM*	4.4%	-1.6%
CCCNC(=O)c1noc2c1CCc1ccccc1-2	15.8µM*	?	?	19µM*	?	?
Cc1ccc(C2=NN(C(=O)CN3C(=O)c4ccccc4S3(=O)=O)C(c3ccco3)C2)cc1 (centres undefined)	17.9%	-2.7%	-5.5%	-0.2%	-2.6%	-7.4%
COc1ccc(/C=C(\C#N)c2nc3ccccc3n2C)c(OC)c1	24.4%	·	·	23.9µM*	·	·
Cn1ncc2c1ncn1nc(CCc3ccccc3)nc21	?	?	1.26µM*	7.57µM*	19.8%	0.794µM*
CN1CCN(C(=O)c2cc(-c3cccc(Cl)c3)on2)CC1	·	11.1%	6.31µM*	?	28.6%	?
Cc1ccc(Cl)cc1NC(=O)CSc1nc2c(c(=O)[nH]1)CN(Cc1ccccc1)CC2	·	·	·	-3.5%	·	·
SMILES	SMN2 splice enh	ELG1 genotox	Rab9 promoter act	FLuc modulator	p53 reactivator	NPC1 promoter act
CCOc1ccc(C(=O)Nc2ccc3c(c2)OCCO3)cc1OC	12.6µM*	18.4µM*	?	2.69µM*	21.0%	?
Cc1ccc(CN(C(=O)COc2ccc(F)cc2)C2CCS(=O)(=O)C2)o1 (centres undefined)	-3.5%	·	·	-1.9%	·	·
Cn1ccsc1=NC(=O)c1cccc(OC(F)F)c1	·	?	?	15.1µM*	28.5%	3.55µM*
C/C(=N\NC(=S)NCc1ccccc1)c1ccc(C#N)cc1	8.7%	7.5%	-2.1%	0.7%	5.9%	-2.8%
O=C(c1ccccc1)n1ccc(-c2cnc(-c3ccccc3)s2)n1	3.55µM*	1.64µM*	1.58µM*	4.26µM*	?	1.41µM*
COc1ccc(-c2cc(C(=O)c3c(N)n(C)c(=O)n(C)c3=O)c3ccccc3n2)cc1	·	?	?	0.379µM*	-1.0%	?
O=C1Nc2ccccc2S/C1=C/c1cccs1	·	11.5%	-33.1%	?	11.5%	-44.5%
CCC1CCC(C(=O)NC(C(=O)Nc2ccc3c(c2)OCCO3)C(C)C)CC1 (centres undefined)	10.6%	16.4µM*	22.8%	?	?	14.8%
COc1ccccc1C(=O)NC(=O)Nc1cccc(Cl)c1	·	?	3.98µM*	2.69µM*	?	?
C=CCSC1=N/C(=C\C=C\c2ccco2)C(=O)S1	7.4%	1.3%	2.0%	13.5µM*	3.9%	5.8%
COC(=O)c1ccc(CN(C(=O)N2CCN(C)CC2)S(=O)(=O)c2ccc(C)cc2)cc1	·	2.1%	-2.0%	-1.2%	10.3%	0.3%
CSc1ccc(NC(=O)Nc2cc(C)ccn2)cc1	1.58µM*	?	0.447µM*	0.301µM*	11.0%	0.501µM*
COc1ccc(-c2cn(Cc3ccc4ccccc4c3)nn2)cc1	·	7.8%	11.7%	-4.3%	·	22.9%
Cc1[nH]c2ccccc2c1-c1cc(-c2cc(-c3c(C)[nH]c4ccccc34)nc(N)n2)nc(N)n1	-3.1%[9.22 µM]	·	·	·	·	·
CCc1ccc(NC(=O)CSc2ccc3nc(-c4ccc(OC)cc4)cn3n2)cc1	·	·	·	2.69µM*	·	·
